Bioassay records (PubChem BioAssay)
3T3 cytotox: NIH 3T3 cell cytotoxicity. NIH 3T3 viability, CellTiter-Glo ATP luminescence, 48-72 h. Potency, µM (series often up to 96.7 µM), actives largely listed as inhibitors. 4.3% of 94,000 active; also: nearly all actives have a fitted effect of over 55% in size
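Cytotoxicity was measured by CellTiter-Glo ATP luminescence after 48 or 72 h compound exposure at 37 °C. Mouse NIH 3T3 fibroblasts were seeded at 400 cells/well and dosed by 23 nL pin transfer.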
FLuc inh-1: blocks purified firefly luciferase enzyme activity. 2.5% of 76,000 active. Potency, µM (top dose mostly 115 µM), hits mostly inhibitors. P08659. AID 1347043. purified P. pyralis luciferase, luminescence, biochemical; also: nearly all actives have a fitted effect of over 65% in size
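Purified P. pyralis luciferase (10nM final) in 50mM Tris acetate pH 7.5, 10mM Mg acetate, 0.01% Tween-20, 0.05% BSA with 10uM D-luciferin and 10uM ATP. Compounds titrated qHTS. Luminescence imaged on CCD.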
HEK cytotox: HEK 293 cell cytotoxicity; HEK 293 viability, ATP luminescence (CellTiter-Glo), 48-72 h; AID 1345083; Potency, µM (series often up to 115 µM), actives largely listed as inhibitors; 6.6% of 94,000 active; also: nearly all actives have a fitted effect of over 60% in size
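250 HEK 293 cells/well; compound by pintool; incubated 48 or 72 hr at 37 degree Celsius; CellTiter-Glo added, 10 min RT, luminescence imaged.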
NPR1 antag: antagonists of human natriuretic peptide receptor Npr1 | P16066 | HEK293 hNpr1 GloSensor cGMP, ANP-stimulated luminescence | Potency, µM (highest dose often 46.3 µM), hits mostly inhibitors | 1.6% of 76,000 active; calls by dose curve; also: nearly all actives have a fitted effect of over 60% in size
Target sequence (P16066 whole entry, looked up): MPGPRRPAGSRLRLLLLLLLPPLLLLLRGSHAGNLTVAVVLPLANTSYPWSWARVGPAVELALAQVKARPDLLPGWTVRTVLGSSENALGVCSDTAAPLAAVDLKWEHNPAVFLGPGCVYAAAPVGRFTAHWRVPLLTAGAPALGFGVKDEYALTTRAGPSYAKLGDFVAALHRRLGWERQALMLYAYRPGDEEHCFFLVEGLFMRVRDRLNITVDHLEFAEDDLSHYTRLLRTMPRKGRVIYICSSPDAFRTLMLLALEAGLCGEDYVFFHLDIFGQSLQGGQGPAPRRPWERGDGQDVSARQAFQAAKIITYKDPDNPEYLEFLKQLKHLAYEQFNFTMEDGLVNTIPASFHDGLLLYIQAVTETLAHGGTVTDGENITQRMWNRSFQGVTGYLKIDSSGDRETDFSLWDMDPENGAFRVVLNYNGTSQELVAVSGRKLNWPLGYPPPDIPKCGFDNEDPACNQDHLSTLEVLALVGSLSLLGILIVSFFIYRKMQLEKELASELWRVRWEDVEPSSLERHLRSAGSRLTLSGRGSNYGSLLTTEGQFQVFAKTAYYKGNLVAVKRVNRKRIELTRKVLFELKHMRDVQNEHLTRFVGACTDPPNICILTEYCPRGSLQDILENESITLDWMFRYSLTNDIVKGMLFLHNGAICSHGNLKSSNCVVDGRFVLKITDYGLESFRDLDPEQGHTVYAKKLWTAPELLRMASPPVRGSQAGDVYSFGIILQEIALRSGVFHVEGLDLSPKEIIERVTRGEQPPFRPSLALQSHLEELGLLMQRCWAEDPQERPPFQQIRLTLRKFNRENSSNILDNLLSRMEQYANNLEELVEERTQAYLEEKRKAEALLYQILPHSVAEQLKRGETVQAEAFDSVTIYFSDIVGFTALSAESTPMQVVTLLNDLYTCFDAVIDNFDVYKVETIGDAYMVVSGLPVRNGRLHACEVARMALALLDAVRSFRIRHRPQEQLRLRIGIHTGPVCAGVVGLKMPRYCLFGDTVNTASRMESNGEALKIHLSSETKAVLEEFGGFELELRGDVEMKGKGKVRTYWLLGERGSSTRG
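HEK293 cells stably expressing human Npr1 and cGMP GloSensor pGS-40F, loaded 2 h with 2% GloSensor reagent, given compound 30 min at room temperature. Luminescence read before and 20 min after 0.1 nM hNppA.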
FLuc SDR no ATP: stabilizes firefly luciferase without ATP; shares compounds with FLuc inh-1; Purified FLuc-C-HiBiT, Nano-Glo HiBiT luminescence, no ATP; Potency, µM (doses to about 32.7 µM), hits mostly activators; 7.8% of 1,300 active; AID 1963318; also: nearly all actives have a fitted effect of over 55% in size
FLuc SDR ATP: stabilizes firefly luciferase with ATP present | Potency, µM (titrated, usually from 32.7 µM), usual class: activators | shares compounds with FLuc inh-1 | AID 1963319 | 8.7% of 1,300 active | purified FLuc-C-HiBiT + ATP, HiBiT complementation luminescence;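 also: signal reports ligand binding via conformational change of the enzyme rather than luciferase catalysis; nearly all actives have a fitted effect of over 55% in size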
FLuc inh-2: inhibitors of firefly luciferase enzymatic activity; purified FLuc-C-HiBiT enzyme, luciferin luminescence; shares compounds with FLuc inh-1; AID 1963320; 42% of 1,300 active; Potency, µM (highest dose often 32.7 µM), actives largely listed as inhibitors; also: nearly all actives have a fitted effect of over 70% in size
Each line names hits and unclear results; the compound was inactive in the other large screens (follow-up assays come after a bar, where shown). A selection: hits, their analogues and other compounds. The true share with any hit is near 11%. Unless noted, calls follow the shape of the dose curve; as a rule, active = well fitted curve in the direction sought with a large enough effect; inconclusive = small, poorly fitted or top-dose-only effect, or another doubt; inactive = no such curve, though single readings can be large; an effect the other way counts as inactive or inconclusive.

Cc1cncnc1C1CCN(c2cc(C3CC(N)C3)ncn2)CC1 (stereo unspecified)	none
CCOC(=O)C1CCN(C(=O)C2CCc3nnc(C4CCN(C(C)=O)CC4)n32)CC1 (stereo unspecified)	none (no result: FLuc inh-1, NPR1 antag)
O=C(NCc1ccncc1)C1CCN(C(=O)c2ncn3c2COC(c2ccccc2)C3)CC1 (stereo unspecified)	FLuc inh-1 2.8µM, NPR1 antag inconclusive | FLuc SDR no ATP inactive | FLuc SDR ATP 0.88µM | FLuc inh-2 1.8µM
O=Cc1cccc(-c2ccc(OC(F)(F)F)cc2)c1	3T3 cytotox inconclusive (no result: FLuc inh-1, NPR1 antag)
COc1cccc(-c2nc3cc(NC(=O)c4ccc(C)c([N+](=O)[O-])c4)ccc3s2)c1	none (no result: 3T3 cytotox, FLuc inh-1, HEK cytotox, NPR1 antag) | FLuc SDR no ATP inactive | FLuc SDR ATP inactive | FLuc inh-2 inactive
O=C(NCc1ccccc1F)C1CCN(C(=O)c2ncn3c2COC(c2ccccc2)C3)CC1 (stereo unspecified)	FLuc inh-1 10µM | FLuc SDR no ATP inactive | FLuc SDR ATP inconclusive | FLuc inh-2 3.5µM
CCOc1ccccc1C(=O)NC1CCN(c2cc(-c3ccccc3)[nH]n2)C1 (stereo unspecified)	3T3 cytotox inconclusive, HEK cytotox inconclusive
COc1ccc(CN2CC(O)CN(C(=O)Cc3ccccc3)CC2=O)cc1 (stereo unspecified)	3T3 cytotox inconclusive (no result: FLuc inh-1, NPR1 antag)
Cc1nn(C)c2nc(-c3ccccn3)nc(N3CCC4(CC3)COC(=O)O4)c12	none
Cc1ccc(OCc2nc(C3CN(C(=O)CCc4nc5ccccc5s4)C3)no2)cc1	3T3 cytotox inconclusive, HEK cytotox inconclusive, NPR1 antag inconclusive
CCCOc1cccc(C(=O)Nc2ccc(-c3nc4ccccc4s3)c(Cl)c2)c1	none (no result: 3T3 cytotox, FLuc inh-1, HEK cytotox, NPR1 antag) | FLuc SDR no ATP inactive | FLuc SDR ATP inactive | FLuc inh-2 inconclusive
O=C(NC1CCCC1)N1CCC(C(=O)N2CCCC2c2nc3ccncc3[nH]2)CC1 (stereo unspecified)	none (no result: FLuc inh-1, NPR1 antag)
CCn1ccc(C(=O)N2CC(N(C)Cc3cccnc3)C2)n1	none (no result: FLuc inh-1, NPR1 antag)
COCCNc1ncc(-c2ccnc(C)c2)c2c1OCC2	3T3 cytotox inconclusive, HEK cytotox inconclusive
CC(=O)N1CCCC1C(=O)N1CCCC(c2nc3ncccc3[nH]2)C1 (stereo unspecified)	none (no result: FLuc inh-1, NPR1 antag)
Cc1ccc(C(=O)NC2CCN(c3cc(C(F)(F)F)nc(C)n3)CC2)cc1	3T3 cytotox inconclusive, HEK cytotox inconclusive, NPR1 antag inconclusive
C[C@@H]1C(=O)O[C@H]2[C@H]1CC[C@@]1(C)Cc3sc(NC(=O)c4c(F)cccc4F)nc3[C@@H](C)[C@H]21	FLuc inh-1 2.24µM, HEK cytotox inconclusive, NPR1 antag inconclusive | FLuc SDR no ATP inactive | FLuc SDR ATP inactive | FLuc inh-2 9.89µM
Cc1cccc(N2Cc3c(NCCO)ncnc3N(C)CC2=O)c1	none (no result: FLuc inh-1, NPR1 antag)
CNc1ncc(C(=O)N2CCCC(CCc3ccc(F)cc3)C2)cn1 (stereo unspecified)	3T3 cytotox inconclusive, HEK cytotox inconclusive
O=C(N[C@H]1CCN2C(=O)c3cc(/C=C/c4ccc(O)cc4)ccc3NC(=O)[C@H]12)c1cnccn1	FLuc inh-1 13µM, HEK cytotox inconclusive | FLuc SDR no ATP inactive | FLuc SDR ATP inactive | FLuc inh-2 inactive
CC(C)Oc1cccc(-c2nc(C(=O)Nc3ccc(F)cc3)cs2)c1	3T3 cytotox inconclusive, FLuc inh-1 inconclusive, HEK cytotox inconclusive
Cc1cccc(C(=O)N2CCC3(CC2)OCC(C(=O)NCC2CCCO2)N3C(=O)c2ccccc2)c1 (stereo unspecified)	none
CCCn1cc2c3c(cccc31)CN(C(=O)Cc1ccc(OC)cc1)CC2	3T3 cytotox inconclusive, HEK cytotox inconclusive
O=C1NCc2ccccc2CC12CCN(Cc1ccc(Cl)o1)C2 (stereo unspecified)	HEK cytotox inconclusive (no result: FLuc inh-1, NPR1 antag)
COC(=O)c1ccc2nc(C[C@@H]3C[C@@H](C(C)C)[C@H](CNC(=O)CCC(=O)O)C=C3C)[nH]c2c1	none
Cc1cc(-c2cccc(COc3ccc4c(cnn4CC[S+](C)(=O)[O-])c3)c2)ccn1	3T3 cytotox 25.1µM, FLuc inh-1 12.6µM, HEK cytotox 25.1µM, NPR1 antag 10µM | FLuc SDR no ATP inactive | FLuc SDR ATP inactive | FLuc inh-2 inconclusive
COc1ccc(C(=O)N2CCC(N3C[C@H](O)C[C@H]3C(=O)NC3CCCCC3)CC2)c(OC)c1	3T3 cytotox inconclusive
N#Cc1ccc(C(=O)Nc2ccccc2-c2nc3ccccc3s2)c(F)c1	none (no result: 3T3 cytotox, FLuc inh-1, HEK cytotox, NPR1 antag) | FLuc SDR no ATP inactive | FLuc SDR ATP inactive | FLuc inh-2 inactive
COc1ccc(Nc2cc3c(nc2OC)nc(CCc2ccccc2)n3C)cn1	3T3 cytotox inconclusive, FLuc inh-1 6.3µM, HEK cytotox inconclusive | FLuc SDR no ATP inactive | FLuc SDR ATP inactive | FLuc inh-2 inconclusive
Cc1cc(-c2cc3c(cn2)CN(Cc2cccs2)CCN3)ccn1	3T3 cytotox inconclusive, FLuc inh-1 6.3µM, HEK cytotox 89µM | FLuc SDR no ATP inactive | FLuc SDR ATP inconclusive | FLuc inh-2 11µM
Clc1cccc(-n2ncc3c(N4CCCCC4)ncnc32)c1	none (no result: 3T3 cytotox, FLuc inh-1, HEK cytotox, NPR1 antag) | FLuc SDR no ATP 6.2µM | FLuc SDR ATP inconclusive | FLuc inh-2 0.99µM
CCCCCSc1nnc(-c2ccc(Br)cc2)o1	none (no result: 3T3 cytotox, FLuc inh-1, HEK cytotox, NPR1 antag) | FLuc SDR no ATP inactive | FLuc SDR ATP inactive | FLuc inh-2 inactive
CC(=O)N1CCN(C(=O)c2ccc3nnc(-c4cccc(C(F)(F)F)c4)n3c2)CC1	none (no result: FLuc inh-1, NPR1 antag)
COc1cccc(-c2ccc(C(=O)O)cc2)c1	none (no result: FLuc inh-1, NPR1 antag)
CC1(c2cccnc2)N(CC2CC2)C(=O)OC12CCN(C(=O)c1ccccc1)CC2 (stereo unspecified)	3T3 cytotox inconclusive
Cc1ccccc1N1CCN(C(=O)c2cc3n(n2)CC(c2ccc(Cl)cc2)OC3)CC1 (stereo unspecified)	3T3 cytotox inconclusive, HEK cytotox inconclusive, NPR1 antag inconclusive
O=C(NC1CC1)C1CCCN(Cc2cccc(-c3ccc(F)cc3F)c2)C1 (stereo unspecified)	3T3 cytotox inconclusive, HEK cytotox 39.8µM (no result: FLuc inh-1, NPR1 antag)
Cn1nccc1C(=O)N1CCC2(CC1)OC(=O)N(Cc1ccccc1)C2(C)c1ccccc1 (stereo unspecified)	3T3 cytotox inconclusive
OC(c1nc(Nc2ccc(Oc3ccccc3)cc2)n[nH]1)C1CC1 (stereo unspecified)	3T3 cytotox inconclusive, FLuc inh-1 14.1µM, HEK cytotox inconclusive | FLuc SDR no ATP inactive | FLuc SDR ATP inactive | FLuc inh-2 inconclusive
COc1cccc(C(=O)Nc2ccc3nc(SCC(=O)N4CCOCC4)sc3c2)c1	none (no result: 3T3 cytotox, FLuc inh-1, HEK cytotox, NPR1 antag) | FLuc SDR no ATP inconclusive | FLuc SDR ATP inactive | FLuc inh-2 9.9µM
